# Laboratory results: the supplement of paper PMC3334620
# In all, about 33,000 sequences were measured (“E-score (-0.5 to 0.5)”: median about -0.016, highest 2% from about 0.3 on). This excerpt belongs to a sample that is enriched for the highest values.
# Target: T1, Yer184c (UniProt P39961)
# T1 sequence: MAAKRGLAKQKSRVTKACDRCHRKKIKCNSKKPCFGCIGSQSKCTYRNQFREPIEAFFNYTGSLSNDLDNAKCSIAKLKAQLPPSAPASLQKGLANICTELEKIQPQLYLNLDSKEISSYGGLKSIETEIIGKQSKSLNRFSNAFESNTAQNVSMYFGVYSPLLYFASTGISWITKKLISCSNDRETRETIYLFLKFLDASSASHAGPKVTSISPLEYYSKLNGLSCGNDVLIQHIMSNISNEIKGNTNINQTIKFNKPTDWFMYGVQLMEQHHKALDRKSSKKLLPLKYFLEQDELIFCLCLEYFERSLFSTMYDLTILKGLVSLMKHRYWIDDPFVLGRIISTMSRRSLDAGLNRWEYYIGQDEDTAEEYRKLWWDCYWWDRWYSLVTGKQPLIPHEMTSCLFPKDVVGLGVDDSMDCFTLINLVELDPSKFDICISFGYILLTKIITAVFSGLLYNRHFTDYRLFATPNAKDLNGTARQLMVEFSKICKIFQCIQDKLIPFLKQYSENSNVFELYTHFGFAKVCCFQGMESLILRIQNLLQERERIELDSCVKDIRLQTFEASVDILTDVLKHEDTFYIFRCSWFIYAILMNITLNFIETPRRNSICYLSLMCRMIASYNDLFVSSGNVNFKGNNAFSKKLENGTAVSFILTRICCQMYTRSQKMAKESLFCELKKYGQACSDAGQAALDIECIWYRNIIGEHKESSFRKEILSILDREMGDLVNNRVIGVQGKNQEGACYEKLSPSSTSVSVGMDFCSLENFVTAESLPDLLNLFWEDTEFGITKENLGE
# Experiment: PBM E-score (8-mer binding enrichment) (E-score (-0.5 to 0.5)); higher = stronger / more preferred TF binding
# Settings: protein concentration: 100 nM; construct: GST-full length
# Method in brief: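 Universal all-10-mer Agilent arrays, double-stranded by primer extension on fresh or once-stripped slides, were probed with about 100-200 nM GST-tagged yeast transcription factors made by PURExpress. Fluorescent anti-GST detected bound protein, and masliner normalised the scans. E-scores from the Universal PBM Analysis Suite were given to each ungapped eight-base word pooled with its reverse complement.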
row,Sequence,PBM E-score
1,GTAAAGAC,0.0705
2,ATTCGGGC,0.141
3,CGATCCGC,0.113
4,TATTCGGA,0.356
5,AACGGAGT,0.312
6,AAAAATTA,0.253
7,GTTCGGGA,0.226
8,AGGTCGGG,-0.168
9,TCCGGACA,0.431
10,GCATCCCC,-0.168
11,GGTGCCGA,0.266
12,CCAACGGA,0.101
13,AGGGAACC,-0.101
14,AGGAAAAA,0.168
15,CATGCTTA,-0.103
16,ACCGGCCA,0.173
17,CCTATACG,-0.267
18,ATGCGGAA,0.271
19,TGGTAAAA,0.203
20,CCCGAGAA,0.234
21,ATTTTTTA,0.274
22,AACTCCGT,0.222
23,GGCCTCCA,-0.0306
24,CCCACGGA,0.157
25,ATTTCCGC,0.307

row,Sequence,PBM E-score
1,ACGCCAGA,-0.132
2,TACGCCGA,0.237
3,GATCTCGA,0.115
4,ATTTCTCC,0.122
5,CCCACAGA,-0.227
6,CAACATCG,0.0608
7,CTCGGCAG,0.31
8,ACGGAAGA,0.262
9,CCGGATAG,0.342
10,CCGTTCAA,0.197
11,GTTTTAAA,0.131
12,GCTCAAGC,-0.0698
13,CATCGGAA,0.278
14,GACCGAAA,0.265
15,GGCCGACA,0.0888
16,ATGCCGAG,0.346
17,TGGTTGAA,-0.0916
18,CGGAACTA,0.414
19,AGCCGGAT,0.402
20,ACCGAAAA,0.349
21,CTTTATAA,0.0517
22,ATGGAATA,0.127
23,GGGAAAAC,-0.00619
24,CCGGCGCG,0.305
25,GCCGAGAC,0.327

row,Sequence,PBM E-score
1,AAGCCGAT,0.356
2,CAATCCTC,-0.113
3,CGGATCCC,0.171
4,ATATTCCG,0.38
5,GGGTCCGA,0.113
6,GGACCGAA,0.353
7,CAACCGAC,0.238
8,AGTAATAG,-0.00505
9,CGTTCAGA,-0.0522
10,CGGCTTAA,0.393
11,AAATGCCG,0.353
12,GTTGCCGA,0.373
13,CGAGAGAG,0.166
14,CTTTGCCA,0.034
15,AGCTCCGG,0.313
16,ATCGCAGA,-0.132
17,AGTGCTTG,-0.109
18,AACCGCGT,0.168
19,AAGGGGTA,-0.351
20,CTCGGCTC,0.237
21,CCTCTTCG,-0.00118
22,GGACGCCA,-0.224
23,ATTCCGAC,0.211
24,CGGGAATA,0.3
25,GTCCTGCA,-0.122

row,Sequence,PBM E-score
1,ATGGCCCC,-0.162
2,TAACAATA,0.158
3,CCGAATCA,0.233
4,AATACTGT,0.188
5,ACTTTTTG,0.154
6,CCCCGAAC,-0.00623
7,GAAGTGGA,0.0603
8,CCAATTGG,0.041
9,GGTCTTGA,-0.0168
10,AAGCCACC,-0.342
11,CCATTTCC,0.13
12,AATAACGA,0.068
13,AACGGAAT,0.365
14,TACGGGAA,0.142
15,GAAGCCGA,0.287
16,TCCGAGCA,0.329
17,GGAAATTA,0.201
18,AAACCGGT,0.216
19,GATCGGGC,0.00638
20,AGGTTATC,-0.0359
21,AGTCCGAA,0.343
22,TATTCGAA,-0.106
23,ATATATAA,0.339
24,AGAACAAG,0.143
25,ATAGCTGC,0.0565

row,Sequence,PBM E-score
1,ACGCGCAA,0.156
2,CCCTAGAC,-0.189
3,AGAGCTCA,-0.142
4,CGGCCGCC,0.209
5,GGGAAACA,0.22
6,ATCTCTAG,-0.118
7,CTTATAAA,0.174
8,CGGCACCA,0.256
9,AAATCCGG,0.394
10,ATGAAGGC,-0.0969
11,GACAAAAC,0.0933
12,AAGCCGTA,0.224
13,TATAATAA,0.324
14,AAGTCCCC,-0.18
15,GACATTGC,-0.175
16,ATCCACTG,-0.143
17,ACCCAATC,-0.00791
18,TTCGGAAA,0.402
19,GGTCTATA,-0.16
20,AAATTTGT,0.213
21,ATGCCCCG,-0.139
22,ATCCGAGG,0.182
23,CCGGGACC,0.342
24,ACCGGCCT,0.0901
25,GTCCGGTA,0.206

row,Sequence,PBM E-score
1,CAATGCCG,0.22
2,CCATCCGA,0.0749
3,CTATATAG,-0.109
4,GCTGAACC,0.0738
5,AAGCGCCG,0.373
6,CACCATCC,-0.292
7,AATATATG,0.153
8,AATAAATG,0.174
9,GAGTGCAC,-0.0537
10,AGTATATC,0.155
11,CCTCTTCA,-0.18
12,AAATACCT,-0.105
13,TAGCGAGA,0.00559
14,CAAATAGC,0.0894
15,TCGAGACA,-0.0512
16,ACCCTAAC,-0.0425
17,GCCGGTAC,0.229
18,TCGGACGA,0.278
19,ATCCGAAT,0.419
20,AACAATAT,0.352
21,CGGCGACC,0.237
22,AGAGGCGC,-0.119
23,CCTCGGAG,0.277
24,CGGAGTGA,0.153
25,CTTGACAA,0.152

row,Sequence,PBM E-score
1,CCCGGACC,0.149
2,GACTGCCC,-0.309
3,GCATTAAA,0.149
4,CCGGCCGA,0.431
5,CCTCCGGC,0.3
6,ACTTCGGA,0.337
7,TTAATTAA,-0.041
8,CCGAACAG,0.216
9,AGCCATCG,-0.189
10,CCGTGAGG,-0.119
11,CCCGGATC,0.318
12,AAGCCAAA,0.0744
13,ATCCGAGC,0.219
14,ATCCTCGG,0.218
15,TGACGGAA,0.17
16,CCTTCGGA,0.327
17,GCCGCTCA,-0.0363
18,CGTGCGTC,0.0693
19,ACCTCGGC,0.238
20,ACGGACCG,0.193
21,CTGCGGGA,-0.0974
22,GCTCCGTA,0.205
23,CGGCAAGA,0.317
24,ATGTGCCG,0.18
25,AGCGCCGA,0.357

row,Sequence,PBM E-score
1,CCGGGATA,0.315
2,CACATTCG,0.097
3,CCACAGTA,-0.1
4,AAATATCA,0.124
5,CCGGTCCC,0.0884
6,GACTTTCA,-0.0149
7,TCAGGGGA,-0.252
8,ATACGCGG,-0.0243
9,GGCGCCTA,-0.0826
10,CCGAATTC,0.334
11,ACCTTGCA,-0.197
12,AATCCGCT,-0.0489
13,ATATGAAT,0.156
14,CGGTCGCA,-0.0193
15,ACGCGGCA,0.096
16,TCCGTAGA,0.204
17,AGCGGATA,0.0602
18,ACCCGAAT,0.104
19,GGCCGGCA,0.415
20,ATCCGATG,0.327
21,AGGAATTG,-0.0124
22,AATTTTAT,0.379
23,AACATTCG,0.00818
24,ACGCGGCC,-0.0466
25,GTTCTGGA,0.0262

row,Sequence,PBM E-score
1,CTTTATTC,0.0145
2,CATGCCGA,0.336
3,GCGCAAGA,0.188
4,AAATGATA,0.162
5,ATTCCGCC,0.16
6,CGATCCGA,0.305
7,GCACCGGA,0.33
8,CCATAGAC,-0.204
9,CTCCGTAA,0.0982
10,TCGGACAA,0.378
11,CGGCGGAA,0.298
12,GATCGGAC,0.322
13,GGTTCGGA,0.281
14,ACCGGCAG,0.0457
15,CAACGTGC,-0.133
16,GCTTTCGA,-0.0696
17,AGAGCCAT,-0.101
18,CAACGGAA,0.36
19,GGGAGTAA,0.109
20,CCTCGGTA,-0.0209
21,TGAGCACA,0.0117
22,ACCCTCGT,-0.116
23,CTACATAG,0.0225
24,CTTGGATC,-0.0713
25,AATCGGGT,0.173

row,Sequence,PBM E-score
1,CTGGATTC,0.00297
2,CTACCGAA,0.105
3,AGCTCCAG,-0.151
4,ATTCTTCC,0.083
5,CGTCCCGA,0.0521
6,GCCGGGGA,0.0977
7,ATGGAAAA,0.158
8,GTCTCGGA,0.227
9,AACTGGGA,-0.151
10,AACCGACT,0.0723
11,GGGAGATA,-0.161
12,AATATTCA,0.037
13,CTAAAGGC,-0.0965
14,ATTGGTAG,-0.0488
15,GAGCACCC,-0.141
16,ACACTCCA,-0.127
17,GCCGCGGA,0.386
18,TAAGCTAA,0.138
19,ATGCCAGA,0.0873
20,ATTGAGTA,0.191
21,ACAACGGG,0.00646
22,CGGTGCGA,0.00174
23,AACATGGC,-0.317
24,CCGGCACC,0.352
25,ATCCGGTC,0.214

row,Sequence,PBM E-score
1,AATATTAT,0.293
2,CTTTAATA,0.245
3,CAGCAAAA,-0.0176
4,CACCAGAC,-0.00896
5,TTGATAAA,0.329
6,AACGGTAC,0.187
7,CCGCCGAC,0.109
8,ACGGCGCC,0.122
9,GAATTATA,0.193
10,GGTCGGAA,0.225
11,CATCAGAG,-0.0413
12,CCGGTTGC,0.355
13,CGGAAAAC,0.349
14,ACGGACAA,0.27
15,CGGCGGTA,0.348
16,CGGAATCA,0.306
17,ATTTCGGG,0.157
